# In PubChem BioAssay (NCATS):
# Records with an inconclusive call do not appear. A number with no mark means an inactive call. Activity calls are given as the source filed them. Calls follow the shape of the full dose curve; tested in HEK293 reporter line.
# Test: qHTS for Inhibitors of the Functional Ribonucleoprotein Complex (vRNP) of Lassa (LASV) Arenavirus: Viability assay - alamar blue signal for LASV Primary Screen (AID 1347083)
# Settings: cell viability, alamar blue fluorescence (LASV minigenome counter-screen); series mostly up to 57.5 µM; activity change, negative = reduced viability: at the top concentration
# % is scaled to controls: 0 for no effect and ±100 for the full control effect; potency is read from the fitted curve at half-maximal effect.
# Also: nearly all actives have a fitted effect of over 80% in size.
Structure (SMILES),"activity change, negative = reduced viability",Potency
Cc1cnc(-c2cc(N3CCN(C(=O)CCS(C)(=O)=O)CC3)ncc2Cl)c(C)c1,-30.4%,–
O=C(CN1C(=O)C2(CCCC2)NC[C@H]1c1cc(F)cc(F)c1)Nc1ccc2c(c1)C[C@@]1(C2)C(=O)Nc2ncccc21,-1.56%,–
CC1=C(C(=O)Nc2cc3cn[nH]c3cc2F)C(c2ccc(C(F)(F)F)cc2)CC(=O)N1 (stereo not given),1.17%,–
O=C(c1cncc(Br)c1)N1CCC(N2CCCC2)CC1,-17.9%,–
COc1ccc2c(OCc3nnc4ccc(-c5ccccc5)nn34)ccnc2c1,22.3%,–
c1coc(CNc2ncnc3nc[nH]c23)c1,–,inactive
CCCCCCCCCCCCCCCC(=O)O[C@H]1[C@@H](O)[C@@H](O)[C@@H]([C@H](NC(=O)[C@@H]2C[C@@H](CCC)CN2C)[C@H](C)Cl)O[C@@H]1SC,0.218%,–
CC1CNc2c(cccc2S(=O)(=O)N[C@@H](CCCN=C(N)N)C(=O)N2CC[C@@H](C)C[C@@H]2C(=O)O)C1 (stereo not given in full),0.228%,–
COc1ccc2cc(-c3nc(-c4ccc(S(C)=O)cc4)[nH]c3-c3ccncc3)ccc2c1 (stereo not given),–,24.3 µM (active)
CC1COC2(CCN(c3nc(=O)c4cc(C(F)(F)F)cc([N+](=O)[O-])c4s3)CC2)O1 (stereo not given),-11.7%,–
COC1CCC(C(=O)c2ccc3nc4c(cc3c2)CCCO4)CC1 (stereo not given),-15.8%,–
O=C(/C=C/C=C/c1ccc2c(c1)OCO2)N1CCCCC1,2.39%,–
CC1CCN(c2cc(N3CCN(C)CC3)ccc2NC(=O)c2cc(C#N)c[nH]2)CC1,5.51%,–
C[C@@H]1C(=O)O[C@H]2CC34[C@H]5C[C@@H](C(C)(C)C)C36[C@H](OC(=O)[C@@H]6O)O[C@@]4(C(=O)O5)[C@]21O (stereo not given in full),-1.28%,–
COc1cc2c(cc1OC)C1CC(=O)C(CC(C)C)CN1CC2 (stereo not given),-4.93%,–
O=[N+]([O-])c1ccc(-c2nc(-c3ccc(F)cc3)c(-c3ccncc3)[nH]2)cc1,-8.44%,–
COc1ccc2cc([S+]([O-])Cc3ncc(C)c(OC)c3C)nc2c1,-5.88%,–
Cc1ccccc1C(C(=O)NC1CCCCC1)N(C(=O)Cn1ccnc1C)c1cccc(F)c1 (stereo not given),3.61%,–
Cc1ccccc1C(C(=O)NC1CCCCC1)N(C(=O)CNc1ccc(C#N)cc1)c1cccc(F)c1 (stereo not given),12.4%,–
O=c1[nH]c(=O)n(C2CCCO2)cc1F (stereo not given),-8.29% [at 115 µM],–

Structure (SMILES),"activity change, negative = reduced viability",Potency
O=C(CCN1CCN(C(=O)OCc2cc(Cl)cc(Cl)c2)CC1)c1ccc2[nH]c(=O)oc2c1,-9.15%,–
O=C(Nc1nc2ccccc2n1CCN1CCOCC1)c1cccc([N+](=O)[O-])c1,-1.38%,–
O=C(NC1CCOCC1)c1ccc(-c2cc(-c3cn[nH]c3-c3ccccn3)ccn2)cc1,16%,–
CC(C)N(CC[C@H](c1ccccc1)c1cc(CO)ccc1O)C(C)C,-15.3%,–
CC(Cc1ccc(O)c(O)c1)(NN)C(=O)O (stereo not given),-0.954%,–
O=C(O)C1CCCN(CCC=C(c2ccccc2)c2ccccc2)C1 (stereo not given),–,inactive
COc1ccc([C@@H]2CNC(=O)C2)cc1OC1CCCC1,–,2.73 µM (active)
Cc1cc(NC(=O)Nc2ccc(N(C)C)cc2)c2cc(F)cc(F)c2n1,-3.73%,–
Cc1ccccc1-n1c(Cn2nc(-c3cccc(O)c3)c3c(N)ncnc32)nc2cccc(C)c2c1=O,–,6.11 µM (active)
Cc1ccc(O)c(C(CCN(C(C)C)C(C)C)c2ccccc2)c1 (stereo not given),6.18%,–
Cc1cc(O)c2c(c1)C(=O)c1cccc(O)c1C2=O,-0.0778%,–
COc1ccccc1N1CCN(CCN(C(=O)C2CCCCC2)c2ccccn2)CC1,-13.3%,–
O=C1CCC[C@@H]2[C@H]3CCC[N+]4([O-])CCC[C@@H](CN12)[C@@H]34 (stereo not given in full),4.58%,–
OC[C@H]1OC(O)C[C@@H](O)[C@H]1O (stereo not given in full),-8.64%,–
Cc1ccc(CN2CCNCC2)cc1NC(=O)CNc1ccc(F)c(F)c1,5.41%,–
Cc1cc(O)c2c(c1)C(=O)c1cc(O)cc(O)c1C2=O,–,inactive
COc1cc(O)c2c(c1)C(=O)c1cc(C)cc(O)c1C2=O,-0.943%,–
CC(C(C)N1CC(=O)NC(=O)C1)N1CC(=O)NC(=O)C1 (stereo not given),11.2%,–
CCN1CCCC1CNC(=O)c1cc(S(N)(=O)=O)ccc1OC (stereo not given),–,inactive
Nc1[nH]nc2nnc(-c3c(-c4ccccc4)nn4ccccc34)cc12,-33.3%,–

# Test: qHTS for Inhibitors of the Functional Ribonucleoprotein Complex (vRNP) of Lymphocytic Choriomeningitis Arenaviruses (LCMV): Viability assay - alamar blue signal for LCMV Primary Screen (AID 1347085)
# Settings: alamar blue viability counter-screen, LCMV vRNP screen cells; series mostly up to 57.5 µM; activity change, negative = lower viability: at the top concentration
Structure (SMILES),"activity change, negative = lower viability",Potency
Cc1cnc(-c2cc(N3CCN(C(=O)CCS(C)(=O)=O)CC3)ncc2Cl)c(C)c1,-1.49%,–
O=C(CN1C(=O)C2(CCCC2)NC[C@H]1c1cc(F)cc(F)c1)Nc1ccc2c(c1)C[C@@]1(C2)C(=O)Nc2ncccc21,-9.36%,–
CC1=C(C(=O)Nc2cc3cn[nH]c3cc2F)C(c2ccc(C(F)(F)F)cc2)CC(=O)N1 (stereo not given),-20.1%,–
O=C(c1cncc(Br)c1)N1CCC(N2CCCC2)CC1,-7.03%,–
COc1ccc2c(OCc3nnc4ccc(-c5ccccc5)nn34)ccnc2c1,1.04%,–
c1coc(CNc2ncnc3nc[nH]c23)c1,–,inactive
CCCCCCCCCCCCCCCC(=O)O[C@H]1[C@@H](O)[C@@H](O)[C@@H]([C@H](NC(=O)[C@@H]2C[C@@H](CCC)CN2C)[C@H](C)Cl)O[C@@H]1SC,2.73%,–
CC1CNc2c(cccc2S(=O)(=O)N[C@@H](CCCN=C(N)N)C(=O)N2CC[C@@H](C)C[C@@H]2C(=O)O)C1 (stereo not given in full),-3.64%,–
COc1ccc2cc(-c3nc(-c4ccc(S(C)=O)cc4)[nH]c3-c3ccncc3)ccc2c1 (stereo not given),–,4.85 µM (active)
CC1COC2(CCN(c3nc(=O)c4cc(C(F)(F)F)cc([N+](=O)[O-])c4s3)CC2)O1 (stereo not given),0.0636%,–
COC1CCC(C(=O)c2ccc3nc4c(cc3c2)CCCO4)CC1 (stereo not given),-7.73%,–
O=C(/C=C/C=C/c1ccc2c(c1)OCO2)N1CCCCC1,20%,–
CC1CCN(c2cc(N3CCN(C)CC3)ccc2NC(=O)c2cc(C#N)c[nH]2)CC1,0.929%,–
C[C@@H]1C(=O)O[C@H]2CC34[C@H]5C[C@@H](C(C)(C)C)C36[C@H](OC(=O)[C@@H]6O)O[C@@]4(C(=O)O5)[C@]21O (stereo not given in full),-10.3%,–
COc1cc2c(cc1OC)C1CC(=O)C(CC(C)C)CN1CC2 (stereo not given),-1.99%,–
O=[N+]([O-])c1ccc(-c2nc(-c3ccc(F)cc3)c(-c3ccncc3)[nH]2)cc1,-13.4%,–
COc1ccc2cc([S+]([O-])Cc3ncc(C)c(OC)c3C)nc2c1,1.57%,–
Cc1ccccc1C(C(=O)NC1CCCCC1)N(C(=O)Cn1ccnc1C)c1cccc(F)c1 (stereo not given),0.692%,–
Cc1ccccc1C(C(=O)NC1CCCCC1)N(C(=O)CNc1ccc(C#N)cc1)c1cccc(F)c1 (stereo not given),4.53%,–
O=c1[nH]c(=O)n(C2CCCO2)cc1F (stereo not given),-9.57% [at 115 µM],–

Structure (SMILES),"activity change, negative = lower viability",Potency
O=C(CCN1CCN(C(=O)OCc2cc(Cl)cc(Cl)c2)CC1)c1ccc2[nH]c(=O)oc2c1,1.28%,–
O=C(Nc1nc2ccccc2n1CCN1CCOCC1)c1cccc([N+](=O)[O-])c1,-6.99%,–
O=C(NC1CCOCC1)c1ccc(-c2cc(-c3cn[nH]c3-c3ccccn3)ccn2)cc1,15.4%,–
CC(C)N(CC[C@H](c1ccccc1)c1cc(CO)ccc1O)C(C)C,-30%,–
CC(Cc1ccc(O)c(O)c1)(NN)C(=O)O (stereo not given),19.3%,–
O=C(O)C1CCCN(CCC=C(c2ccccc2)c2ccccc2)C1 (stereo not given),–,inactive
COc1ccc([C@@H]2CNC(=O)C2)cc1OC1CCCC1,–,3.43 µM (active)
Cc1cc(NC(=O)Nc2ccc(N(C)C)cc2)c2cc(F)cc(F)c2n1,-3.06%,–
Cc1ccccc1-n1c(Cn2nc(-c3cccc(O)c3)c3c(N)ncnc32)nc2cccc(C)c2c1=O,–,4.32 µM (active)
Cc1ccc(O)c(C(CCN(C(C)C)C(C)C)c2ccccc2)c1 (stereo not given),-2.52%,–
Cc1cc(O)c2c(c1)C(=O)c1cccc(O)c1C2=O,2.3%,–
COc1ccccc1N1CCN(CCN(C(=O)C2CCCCC2)c2ccccn2)CC1,-3.19%,–
O=C1CCC[C@@H]2[C@H]3CCC[N+]4([O-])CCC[C@@H](CN12)[C@@H]34 (stereo not given in full),-8.74%,–
OC[C@H]1OC(O)C[C@@H](O)[C@H]1O (stereo not given in full),-6.93%,–
Cc1ccc(CN2CCNCC2)cc1NC(=O)CNc1ccc(F)c(F)c1,11.1%,–
Cc1cc(O)c2c(c1)C(=O)c1cc(O)cc(O)c1C2=O,–,inactive
COc1cc(O)c2c(c1)C(=O)c1cc(C)cc(O)c1C2=O,0.0974%,–
CC(C(C)N1CC(=O)NC(=O)C1)N1CC(=O)NC(=O)C1 (stereo not given),2.26%,–
CCN1CCCC1CNC(=O)c1cc(S(N)(=O)=O)ccc1OC (stereo not given),–,inactive
Nc1[nH]nc2nnc(-c3c(-c4ccccc4)nn4ccccc34)cc12,-29.8%,–
